Only some compounds are listed: those with a hit (about 12% of all), similar ones and a draw of the others.
Sfp inh – inhibitors of Bacillus subtilis Sfp phosphopantetheinyl transferase; Q9F4F7; Biochemical Sfp PPTase activity, qHTS; Potency, µM, hits mostly inhibitors; hit rate 3.5% among 310,000;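 note: the enzyme is Sfp with the accession as filed and its product quenches rhodamine fluorescence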
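Compounds were incubated with enzyme (final 15 nM) for 15 min at room temperature before substrate addition started the reaction. Fluorescence at 525 nm excitation, 598 nm emission was recorded immediately and after 30 minutes.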
HP1b chromo inh – blocks HP1-beta chromodomain binding to methylated histone tails. AlphaScreen HP1-beta / biotin-H3K9me3 peptide binding. Potency, µM (doses to about 114 µM), actives largely listed as inhibitors. hit rate 0.56% among 390,000. AID 540317; note: nearly all actives have a fitted effect of over 70% in size
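HP1-beta protein (50 nM final) preincubated 30 min at room temperature with biotinylated H3(1-18)K9me3 peptide (50 nM) in PBS pH 7.4, 0.01% Tween-20, then compound added for 30 min. AlphaScreen streptavidin donor/nickel chelate acceptor beads (10 ug/mL final), 30 min dark, luminescence read.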
PLK1 PBD block – PLK1 (human) polo-box domain binding inhibition; Potency, µM, actives largely listed as inhibitors; hit rate 2.8% among 360,000; Plk1 PBD binding of FITC phosphopeptide, fluorescence polarization; note: series mostly up to about 57 µM; nearly all actives have a fitted effect of over 65% in size
Target sequence (P53350 whole entry, looked up, the tested form may be a part): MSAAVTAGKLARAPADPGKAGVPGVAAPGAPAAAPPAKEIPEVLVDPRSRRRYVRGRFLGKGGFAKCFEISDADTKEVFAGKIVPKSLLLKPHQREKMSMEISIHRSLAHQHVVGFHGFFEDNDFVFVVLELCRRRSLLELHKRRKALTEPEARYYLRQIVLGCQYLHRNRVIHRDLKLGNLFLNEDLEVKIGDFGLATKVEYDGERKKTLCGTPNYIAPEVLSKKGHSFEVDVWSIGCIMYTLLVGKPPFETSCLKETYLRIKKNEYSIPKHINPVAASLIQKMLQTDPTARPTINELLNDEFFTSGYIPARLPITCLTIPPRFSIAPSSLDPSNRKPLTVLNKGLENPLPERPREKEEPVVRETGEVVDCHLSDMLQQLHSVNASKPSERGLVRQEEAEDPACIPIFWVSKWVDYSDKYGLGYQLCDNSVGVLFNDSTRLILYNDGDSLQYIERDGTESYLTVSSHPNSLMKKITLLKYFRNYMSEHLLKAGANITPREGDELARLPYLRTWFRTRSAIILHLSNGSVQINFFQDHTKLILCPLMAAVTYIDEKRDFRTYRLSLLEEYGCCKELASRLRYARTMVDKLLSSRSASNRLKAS
BAZ2B inh – blocks human BAZ2B | hit rate 4.4% among 360,000 | AID 504333 | AlphaScreen BAZ2B-H3K14Ac peptide displacement | Potency, µM (doses to about 114 µM), actives largely listed as inhibitors | Q9UIF8; note: nearly all actives have a fitted effect of over 60% in size
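AlphaScreen luminescence quantifies BAZ2B engagement of H3K14Ac peptide; the protein and biotinylated peptide are both at 50 nM final, buffer PBS pH 7.4 with 0.01% Tween-20, all steps at room temperature.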
G9a inh – blocks human histone lysine methyltransferase G9a. G9a H3K9 monomethylation, AlphaScreen, 2 h. Q96KQ7. Potency, µM (series often up to 102 µM), usual class: inhibitors. hit rate 8.8% among 350,000; note: nearly all actives have a fitted effect of over 75% in size
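Using a bead-based AlphaScreen, monomethylated H3K9 product from 2 h room-temperature reactions (G9a 20 nM, peptide 500 nM, SAM 20 uM) was detected with 0.5 ug/mL rabbit anti-H3K9me1 antibody.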
JMJD2A Tudor inh – JMJD2A Tudor domain (human) inhibition; hit rate 4.4% among 390,000; AlphaScreen JMJD2A-Tudor / H3K4me3 peptide binding; AID 504339; Potency, µM (highest dose often 114 µM), hits mostly inhibitors; O75164; note: nearly all actives have a fitted effect of over 50% in size
Numbers stand for hits; ! = a repeat was not active; [ ] = dose if it differs, or a comment. Calls come from the whole dose curve; as a rule, active = well fitted curve in the direction sought with a large enough effect; inconclusive = small, poorly fitted or top-dose-only effect, or another doubt; inactive = no such curve, though single readings can be large; an effect the other way counts as inactive or inconclusive.

What do the screens show for `CCN(CC)S(=O)(=O)c1cc(NC(=O)C(C)N2CCc3ccccc32)ccc1C` (stereo not given)?
Sfp inh: inactive; HP1b chromo inh: inactive; PLK1 PBD block: inactive; G9a inh: 25.1µM; JMJD2A Tudor inh: inconclusive

What do the screens show for `O=C(/C(C=Nc1cccc(C(F)(F)F)c1)=C(/O)c1ccco1)C(F)(F)F`?
Sfp inh: inactive; HP1b chromo inh: inactive; PLK1 PBD block: inactive; BAZ2B inh: inconclusive; G9a inh: inconclusive; JMJD2A Tudor inh: inactive

What do the screens show for `CCCCn1c(SCC(=O)Nc2cc(C)[nH]n2)nc2ccsc2c1=O`?
Sfp inh: inactive; HP1b chromo inh: inactive; PLK1 PBD block: inactive; BAZ2B inh: inactive; G9a inh: inactive; JMJD2A Tudor inh: inactive

How did CCN1C(=O)[C@H]2[C@@H](c3ccc(-c4cccc(Cl)c4)cc3)N[C@@](C)(C(=O)OC)[C@H]2C1=O do in these assays?
HP1b chromo inh: inactive; PLK1 PBD block: inactive; BAZ2B inh: inactive; G9a inh: inactive[2.33 µM]; JMJD2A Tudor inh: inactive

What do the screens show for `CCc1ccc(NC(=O)Cn2c(=O)n(CCC(=O)NCCc3ccc(OC)c(OC)c3)c(=O)c3ccccc32)cc1`?
HP1b chromo inh: inactive; BAZ2B inh: inactive; G9a inh: inactive; JMJD2A Tudor inh: inactive

Results for Cc1sc(NC(=O)c2ccco2)c(C(c2ccc(F)cc2)N2CCN(C)CC2)c1C (stereo not given) ?
Sfp inh: inactive; HP1b chromo inh: inconclusive; PLK1 PBD block: inactive; BAZ2B inh: 50µM; G9a inh: 45µM; JMJD2A Tudor inh: 56µM

How did CC/C=C\C/C=C\C/C=C\C/C=C\C/C=C\C/C=C\CCC(=O)O do in these assays?
Sfp inh: 79µM!; G9a inh: 7.1µM

How did CCOC(=O)c1cccc(NS(=O)(=O)c2c(C)nc3sc(C)cn3c2=O)c1 do in these assays?
HP1b chromo inh: inactive; BAZ2B inh: inactive; G9a inh: inactive; JMJD2A Tudor inh: inactive

Results for OCC[C@H]1C[C@H](O)[C@@H](O)[C@]2(Cc3ccccc3CCO2)O1 ?
HP1b chromo inh: inactive; PLK1 PBD block: inactive; BAZ2B inh: inactive; G9a inh: inactive[2.33 µM]; JMJD2A Tudor inh: inactive

Results for O=C(COC(=O)c1ccc2[nH]c3c(c2c1)CCCC3)Nc1ccccc1 ?
Sfp inh: inactive; HP1b chromo inh: inactive; PLK1 PBD block: inactive; BAZ2B inh: inactive; G9a inh: inconclusive; JMJD2A Tudor inh: inconclusive

What do the screens show for `O=C(CSc1nnc(-c2ccc(S(=O)(=O)N3CCCC3)cc2)o1)NCc1ccco1`?
Sfp inh: inconclusive; HP1b chromo inh: inactive; PLK1 PBD block: inactive; BAZ2B inh: 50µM; G9a inh: inconclusive; JMJD2A Tudor inh: inactive

Results for Cc1cccc(C)c1-n1c(C)cc(/C=N/NC(N)=S)c1C ?
Sfp inh: inconclusive; HP1b chromo inh: inactive; PLK1 PBD block: inactive; BAZ2B inh: 45µM; G9a inh: 50µM; JMJD2A Tudor inh: 50µM

What do the screens show for `COc1cc(OC)c(OC)cc1CN1CCN(c2ccc(F)cc2)CC1`?
Sfp inh: inactive; HP1b chromo inh: inconclusive; PLK1 PBD block: inactive; BAZ2B inh: 50µM; G9a inh: 28µM; JMJD2A Tudor inh: 45µM

What do the screens show for `NC(=O)CSc1nc2ccccc2c(=O)n1CCc1ccccc1`?
Sfp inh: inactive; HP1b chromo inh: inactive; PLK1 PBD block: inactive; BAZ2B inh: inactive; G9a inh: 79µM; JMJD2A Tudor inh: inactive

What do the screens show for `CCOC(=O)c1cc2occc2n1CCCN1C(=O)c2ccccc2C1=O`?
Sfp inh: inactive; HP1b chromo inh: inconclusive; PLK1 PBD block: inactive; BAZ2B inh: 50.1µM; G9a inh: 14.1µM; JMJD2A Tudor inh: inconclusive

Results for CCS(=O)(=O)C1=NN2C(=N)/C(=C\c3ccc(OS(=O)(=O)c4ccccc4)cc3)C(=O)N=C2S1 ?
Sfp inh: inconclusive; HP1b chromo inh: inactive; PLK1 PBD block: 21.2µM; BAZ2B inh: 50.1µM; G9a inh: 39.8µM; JMJD2A Tudor inh: inconclusive

Results for Cc1sc2c(c1C)c(=O)n(-c1ccc(Cl)cc1)c(=O)n2Cc1c(F)cccc1Cl ?
HP1b chromo inh: inactive; BAZ2B inh: inactive; G9a inh: inactive; JMJD2A Tudor inh: inactive

How did CC(=O)c1c(C)[nH]c(C(=O)OCC(=O)Nc2sc3c(c2C#N)CCC(C)C3)c1C (stereo not given) do in these assays?
Sfp inh: inactive; HP1b chromo inh: inactive; PLK1 PBD block: inconclusive; BAZ2B inh: inactive; G9a inh: inactive[12.7 µM]; JMJD2A Tudor inh: inactive

Results for CC(=O)Nc1c2c(nn1-c1ccc(C)cc1C)CSC2 ?
Sfp inh: inactive; HP1b chromo inh: inactive; PLK1 PBD block: inactive; BAZ2B inh: inactive; G9a inh: inactive; JMJD2A Tudor inh: inactive

Results for O=C1CC(c2ccc(F)cc2)CC(O)=C1C=NCCN1CCN(C(=O)Nc2ccccc2)CC1 (stereo not given) ?
Sfp inh: inactive; HP1b chromo inh: inactive; PLK1 PBD block: inactive; BAZ2B inh: inactive; G9a inh: inactive; JMJD2A Tudor inh: inactive
